According to PubChem BioAssay (NCATS):
Values joined by “and” are separate entries in the source; they are usually repeats but may differ in a detail not shown here. Equal entries are not always repeated. Records with an inconclusive call do not appear. A number with no mark means an inactive call. Active and inactive are the calls of the source. Calls follow the shape of the dose curve; as a rule, active = well fitted cell-killing curve with a large enough effect; inconclusive = small, poorly fitted or top-dose-only effect; inactive = flat fitted curve, though single readings scatter. Where a SMILES comes first, the peptide text is derived from it. [ ]: non-standard residue; d: D form. The star is where a group is joined. Sta = CC(C)C[C@H](N)[C@@H](O)CC(=O)O; Isovaleryl = CC(C)CC(=O)*

Assay: Cellular viability qHTS for adrenocortical cancer (ACC) cell line SW-13 (AID 1963989); also: nearly all actives have a fitted effect of over 65% in size;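 as to activity (max response): cells grown in serum-free medium with ITS supplement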
Details: SW-13 ACC cells viability, CellTiter-Glo, 48 h; activity (max response): stronger effect = lower value
From the text: PI: Naris Nilubol, MD Surgical Oncology Program, National Cancer Institute (NCI) National Institute of Health (NIH), Bethesda, Maryland Adrenocortical cancer (ACC) is a rare malignancy with poor survival outcomes and few treatment options. Currently, mitotane is the only FDA-approved therapy for ACC. Although adjuvant radiation therapy is rarely utilized, it has the potential to improve survival in select cases. Through a quantitative high-throughput drug screen (qHTS), we identified auranofin (AF), a thioredoxin reductase (TXNRD) inhibitor, as a promising candidate drug. This study aims to evaluate whether AF can enhance the efficacy of radiation therapy in the treatment of ACC. Two human ACC cell lines, SW-13 and NCI-H295R, were screened using the National Center for Advancing Translational Sciences (NCATS) Pharmaceutical Collection (NPC) and the Mechanism Interrogation PlatE (MIPE) library (~4,991 compounds). CellTiter-Glo (Cat # G7570, Promega, Madison, WI) was utilized to measure cell viability. Described herein are the results of the corresponding viability assay.
PROTOCOL TABLE (as described by Inglese J, Shamu CE and Guy RK. 2007) SEQUENCE No. (e.g., 1, 2, 3, etc.); […] (e.g., Cells, Incubation, Reagent, etc.); VALUE; DESCRIPTION. 1; Cells; 5 uL; white, solid-bottom, 1536-well tissue-culture treated plates. 2; Time; overnight culture at 37C with 5% CO2. 3; Compounds and control; 23 nL; Kalypsis pin tool (Wako USA) equipped with a 1536-well pin head to transfer to the assay plates. 4; Time; 48 hours; 37C with 5% CO2. 5; Reagent; 4 uL; CellTiter-Glo luminescent substrate mix. 6; Time; 20 min at room temperature. 7; Detection; Luminescence; ViewLux plate reader NOTES (numbers refer to Sequence numbers above) 1. SW13 cells were harvested from a T175 flask and resuspended in ITS-supplemented DMEM serum-free medium at a concentration of 300 000 cells/mL. Then 5 uL of resuspended cells were dispensed into each well of white, solid-bottom, 1536-well tissue-culture-treated plates using a multidrop combi dispenser. The plates were covered with stainless steel gasket lids. 2-3. The plates were cultured overnight at 37C with 5% CO2. Twenty-three nL of compounds (eight selected concentrations from the NPC / MIPE) or positive control (10 mM stock of bortezomib) in DMSO was transferred to each well of the assay plate using a pin tool (Kalypsys, San Diego, CA, USA). The final concentration of the compounds in the 5 uL assay volume ranged from 0.5 nM to 46 uM. 4-6. After 48 hours of incubation at 37C and 5% CO2, 4 uL of CellTilter-Glo luminescent substrate mix (Promega, Madison, WI, USA) was added to each well. Then the plates were incubated for 20 minutes at room temperature. 7. After incubation, luminescence was measured using a ViewLux plate reader (PerkinElmer, Waltham, MA, USA) with a clear filter was used to measure the number of metabolically competent cells. To determine compound activity in the qHTS assay, the titration-response data for each sample was plotted and modeled by a four-parameter logistic fit yielding IC50 and efficacy (maximal response) values. […] REFERENCES: Inglese J, Shamu CE and Guy RK, Reporting data from high throughput screening of small molecule libraries, Nature Chemical Biology, 2007, 3(8): 438-441. doi.org/10.1038/nchembio0807-438.
% is scaled to controls: 0 for no effect and ±100 for the full control effect; potency is read from the fitted curve at half-maximal effect.

Compound	activity (max response)	Potency
CCc1c(O)cc(O)c(C(=O)c2ccc(OCCN3CCOCC3)c(OC)c2)c1CC(=O)N(CCOC)CCOC	-6.69%	–
COC1CC(C(=O)c2ccc3c(N)ncc(-c4ccc(-c5cnn(C)c5)cc4)c3n2)C1 (stereo not given)	-16.1%	–
CC(C)CC(=O)N[C@H](C(=O)N[C@H](C(=O)N[C@@H](CC(C)C)[C@@H](O)CC(=O)N[C@@H](C)C(=O)N[C@@H](CC(C)C)[C@@H](O)CC(=O)O)C(C)C)C(C)C (Isovaleryl-VV[Sta]A[Sta]-OH)	4.2% and -6.21%	–
CC1=C(C/C=C(\C)CCC[C@H](C)CCC[C@H](C)CCCC(C)C)C(=O)c2ccccc2C1=O	12.7%	–
CCN(CCCOc1ccc2c(Nc3cc(CC(=O)Nc4cccc(F)c4)[nH]n3)ncnc2c1)CCOP(=O)(O)O	-30.5%	–
COc1ccc([C@@H]2CNC(=O)C2)cc1OC1CCCC1	-15.2%	–
O=C(Nc1nc2ccccc2n1CCN1CCOCC1)c1cccc([N+](=O)[O-])c1	3.94%	–
CC1(N)CCN(c2cccnc2NC(=O)c2nc(-c3ncccc3C(F)(F)F)cnc2N)CC1	–	17.8 µM (active)
CC(=O)[C@@]1(O)CC[C@H]2[C@@H]3CCC4=CC(=O)CC[C@]4(C)[C@H]3CC[C@@]21C	-6.65%	–
Clc1ccccc1-c1nc(-c2ccncc2)no1	-7.1%	–
C[C@H](c1ccc(F)cc1CCCC(=O)O)N(c1cc(F)ccc1F)S(=O)(=O)c1ccc(Cl)cc1	-23.1%	–
CC1(C)NC(=O)N(c2ccc([N+](=O)[O-])c(C(F)(F)F)c2)C1=O	-3.44% and -9.93%	–
CCCCc1nc(Cl)c(CO)n1Cc1ccc(-c2ccccc2-c2nn[nH]n2)cc1	12.4%	–
O=C(O)c1ccccc1S	5.53%	–
COc1ccc(Oc2cc(NCCC(F)(F)F)c3ncc(-c4ccc(C(=O)NC5CC5)c(C)c4)n3n2)c(F)c1F	-17.7%	–
CC(=O)N[C@@H](CC(C)C)C(=O)O	7.87%	–
Cl/C(=C\n1cncn1)c1ccc(Cl)cc1Cl	2.66%	–
CO[C@@]1(NC(=O)CSC[C@@H](N)C(=O)O)C(=O)N2C(C(=O)O)=C(CSc3nnnn3C)CS[C@@H]21	-7.39%	–
CCNC(=O)NCc1cccc(Cl)c1	-4.81%	–
CC1(C)CC[C@]2(C(=O)O)CC[C@]3(C)C(=CC[C@@H]4[C@@]5(C)C[C@@H](O)[C@H](O)C(C)(C)[C@@H]5CC[C@]43C)[C@@H]2C1	-1.16%	–

Compound	activity (max response)	Potency
O=C1C(c2c(O)[nH]c3ccccc23)=Nc2ccccc21	-5.8%	–
CC(C)c1cc2c(cc1S(=O)(=O)O)[C@@]1(C)CCC[C@@](C)(C(=O)O)[C@@H]1CC2	15.8%	–
Cc1ccc(/C=N/n2c(-c3ccccc3)csc2=S)cc1	8.75%	–
C[C@](N)(Cc1ccc(O)c(O)c1)C(=O)O	12% and -6.33%	–
COc1ccc(CCC(C)=O)cc1	-3.66%	–
O=C1NC(=O)C(c2c[nH]c3ccccc23)=C1c1c[nH]c2ccccc12	–	25.1 µM (active)
Cc1c(C(C)C)c(=O)n(-c2ccccc2)n1C	-5.23%	–
CC(=O)OCC(CCn1cnc2cnc(N)nc21)COC(C)=O	5.15% and -10.4%	–
CN[C@@H]1CN(c2ccc3c(=O)c(C(=O)O)cn(-c4nccs4)c3n2)C[C@@H]1OC	-14.5%	–
OCc1ccccc1O[C@@H]1O[C@H](CO)[C@@H](O)[C@H](O)[C@H]1O	-1.84%	–
CCCN[C@H]1CCc2nc(N)sc2C1	-1.3% and 3.21%	–
O=C(/C=C/c1ccc(CN(CCO)CCc2c[nH]c3ccccc23)cc1)NO	–	0.708 µM (active)
Cc1cnc(-c2cc(N3CCN(C(=O)CCS(C)(=O)=O)CC3)ncc2Cl)c(C)c1	-0.258%	–
C=CC(=O)Nc1cccc(Oc2nc(Nc3ccc(N4CCN(C)CC4)cc3)ncc2Cl)c1	–	1.26 µM (active)
CC1CNc2c(cccc2S(=O)(=O)N[C@@H](CCCN=C(N)N)C(=O)N2CC[C@@H](C)C[C@@H]2C(=O)O)C1 (stereo not given in full)	-14.2%	–
C[C@H]1NCc2cc(-c3ccc4c(=O)c(C(=O)O)cn(C5CC5)c4c3OC(F)F)ccc21	-8.27%	–
CNC(=O)c1cc(Oc2ccc(NC(=O)Nc3ccc(Cl)c(C(F)(F)F)c3)c(F)c2)ccn1	–	3.98 µM (active)
COc1ccc(-c2nc(N3CCOCC3)c3sc(CN(C)c4ncc(C(=O)NO)cn4)cc3n2)cn1	–	0.355 µM (active)
CC(C)(N)c1ccc(-c2nc3ccccc3nc2-c2ccccc2)cc1	-5.56%	–
CC(C)(C)Sc1c(CC(C)(C)C(=O)O)n(Cc2ccc(Cl)cc2)c2ccc(OCc3ccc4ccccc4n3)cc12	0.331%	–
